# Results: PubChem BioAssay (EPA / NIEHS)
# Activity calls are given as the source filed them. The calls were made as follows: active = hit-call score of the fitted dose curve at least 0.9, where 1 is the maximum; inactive = score below 0.9.
# Tests used:
# Settings in all cases: mRNA level, 48 h; actives raise or lower the signal
# [1] = read-out: Peroxisomal acyl-coenzyme A oxidase 1 (ACOX1) gene, ACOX1 (gene 51); assay: LTEA_HepaRG_ACOX1: Life Technologies and Expression Analysis (LTEA) Assay for Peroxisomal acyl-coenzyme A oxidase 1 (ACOX1) gene using HepaRG (AID 2283467)
# Method in brief: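 Differentiated human HepaRG cells were exposed in duplicate for 48 h in serum-free induction medium to eight half-log concentrations up to 100 uM in 0.5% DMSO. ACOX1 mRNA was then quantified by TaqMan qRT-PCR, normalized to ACTB, GAPDH and POLR2A.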
# [2] = read-out: Bcl-2 (BAD) gene, BAD (gene 572); assay: LTEA_HepaRG_BAD: Life Technologies and Expression Analysis (LTEA) Assay for Bcl-2 (BAD) gene using HepaRG (AID 2283469)
# Method in brief: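 Differentiated human HepaRG cells in serum-free induction medium were exposed in duplicate for 48 h to eight concentrations (top 100 uM, half-log steps, 0.5% DMSO). BAD mRNA was quantified by qRT-PCR normalised to ACTB, GAPDH and POLR2A, with bidirectional fitting versus DMSO.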
# [3] = read-out: Bcl-2 (BAX) gene, BAX (gene 581); assay: LTEA_HepaRG_BAX: Life Technologies and Expression Analysis (LTEA) Assay for Bcl-2 (BAX) gene using HepaRG (AID 2283470)
# Method in brief: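 Concentration-response endpoint fitted in both directions relative to 0.5% DMSO vehicle. Human HepaRG cultures receive test chemicals for 48 h at up to 100 uM; BAX mRNA is quantified by qRT-PCR against housekeeping genes.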
# [4] = read-out: adenosine kinase (ADK) gene, ADK (gene 132); assay: LTEA_HepaRG_ADK: Life Technologies and Expression Analysis (LTEA) Assay for adenosine kinase (ADK) gene using HepaRG (AID 2283471)
# Method in brief: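 Differentiated HepaRG cells dosed 48 h in serum-free induction medium, 0.5% DMSO vehicle, eight half-log concentrations from 100 uM, in duplicate. ADK mRNA by TaqMan qRT-PCR normalised to ACTB, GAPDH, POLR2A; bidirectional fit versus DMSO.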
# [5] = read-out: Alpha-fetoprotein (AFP) gene, AFP (gene 174); assay: LTEA_HepaRG_AFP: Life Technologies and Expression Analysis (LTEA) Assay for Alpha-fetoprotein (AFP) gene using HepaRG (AID 2283472)
# Method in brief: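 After a 48 h plating period, cells are moved to serum-free induction medium and dosed in duplicate (100 uM maximum, half-log dilutions, 0.5% DMSO) for another 48 h. Total RNA goes to TaqMan qRT-PCR; AFP signal is housekeeping-normalized.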
# [6] = read-out: BCL2L11 (gene 10018); assay: LTEA_HepaRG_BCL2L11: Life Technologies and Expression Analysis (LTEA) Assay for Bcl-2 (BCL2L11) gene using HepaRG (AID 2283473)
# Method in brief: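 Cells were plated, cultured 48 h, switched to serum-free induction medium, then dosed in duplicate for 48 h at eight half-log concentrations up to 100 uM. Lysates underwent RNA isolation and TaqMan qRT-PCR; gain or loss versus DMSO was fitted.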
# [7] = read-out: Apolipoprotein A-V (APOA5) gene, APOA5 (gene 116519); assay: LTEA_HepaRG_APOA5: Life Technologies and Expression Analysis (LTEA) Assay for Apolipoprotein A-V (APOA5) gene using HepaRG (AID 2283474)
# Method in brief: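 Human liver HepaRG cells are treated 48 h with test chemicals (100 uM top, half-log dilutions, 0.5% DMSO). APOA5 mRNA induction or loss is measured by qRT-PCR relative to vehicle.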
# [8] = read-out: Apoptosis regulator Bcl-2 (Homo sapiens) (UniProt P10415); assay: LTEA_HepaRG_BCL2: Life Technologies and Expression Analysis (LTEA) Assay for Bcl-2 gene using HepaRG (AID 2283475)
# Method in brief: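 Expression change of BCL2 mRNA in HepaRG after 48 h dosing, quantified by TaqMan qRT-PCR against three endogenous controls. Concentration-response used eight points up to 100 uM, vehicle 0.5% DMSO.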
# [9] = read-out: Bcl-2 (BID) gene, BID (gene 637); assay: LTEA_HepaRG_BID: Life Technologies and Expression Analysis (LTEA) Assay for Bcl-2 (BID) gene using HepaRG (AID 2283476)
# Method in brief: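 Gain or loss of BID expression is fitted relative to 0.5% DMSO vehicle. Human HepaRG liver cells received a 48 h chemical exposure over an eight-point concentration range.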
# [10] = read-out: Caspase-3 (Homo sapiens) (UniProt P42574); assay: LTEA_HepaRG_CASP3: Life Technologies and Expression Analysis (LTEA) Assay for cysteine-aspartic acid protease (CASP3) using HepaRG (AID 2283477)
# Method in brief: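 In HepaRG liver cells dosed for 48 h at up to 100 uM (eight-point, duplicate), CASP3 expression changes are scored by qRT-PCR. Activity is fitted in both directions with 0.5% DMSO as baseline.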
# [11] = read-out: Cytochrome P450 (CYP24A1), CYP24A1 (gene 1591); assay: LTEA_HepaRG_CYP24A1: Life Technologies and Expression Analysis (LTEA) Assay for Cytochrome P450 (CYP24A1) using HepaRG (AID 2283478)
# Method in brief: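 Human liver HepaRG cultures receive each chemical for 48 h across an eight-point half-log series topping at 100 uM in 0.5% DMSO. Induction or suppression of CYP24A1 mRNA is scored relative to vehicle after housekeeping-gene normalization.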
# [12] = read-out: Cytochrome P450 (CYP1A2), CYP1A2 (gene 1544); assay: LTEA_HepaRG_CYP1A2: Life Technologies and Expression Analysis (LTEA) Assay for Cytochrome P450 (CYP1A2) using HepaRG (AID 2283479)
# Method in brief: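 Assesses CYP1A2 mRNA in human HepaRG liver cells after 48 h chemical exposure at up to 100 uM. Values come from qRT-PCR with bidirectional curve fitting relative to DMSO.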
# [13] = read-out: cysteine-aspartic acid protease (CASP8), CASP8 (gene 841); assay: LTEA_HepaRG_CASP8: Life Technologies and Expression Analysis (LTEA) Assay for cysteine-aspartic acid protease (CASP8) using HepaRG (AID 2283480)
# Method in brief: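 Differentiated human HepaRG cells, plated 48 h then switched to serum-free induction medium, were exposed in duplicate for 48 h to 8 half-log concentrations up to 100 uM in 0.5% DMSO. CASP8 mRNA was quantified by qRT-PCR, normalized to ACTB/GAPDH/POLR2A.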
# [14] = read-out: Cytochrome P450 (CYP2B6), CYP2B6 (gene 1555); assay: LTEA_HepaRG_CYP2B6: Life Technologies and Expression Analysis (LTEA) Assay for Cytochrome P450 (CYP2B6) using HepaRG (AID 2283481)
# Method in brief: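 Using 48 h treatment of HepaRG cells in serum-free induction medium, concentrations spanned half-log steps from 100 uM in 0.5% DMSO vehicle. CYP2B6 mRNA induction or loss is scored by qRT-PCR against DMSO.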
# [15] = read-out: Cytochrome P450 2C19 (Homo sapiens) (UniProt P33261); assay: LTEA_HepaRG_CYP2C19: Life Technologies and Expression Analysis (LTEA) Assay for CYP2C19 using HepaRG (AID 2283482)
# Method in brief: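 Human HepaRG liver cells received test chemicals for 48 h (highest 100 uM, half-log dilutions in 0.5% DMSO). CYP2C19 mRNA induction or loss is read by multiplexed qRT-PCR and fitted in both directions versus vehicle.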
# [16] = read-out: CYP2C8 (gene 1558); assay: LTEA_HepaRG_CYP2C8: Life Technologies and Expression Analysis (LTEA) Assay for CYP2C8 using HepaRG (AID 2283483)
# Method in brief: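 Differentiated human HepaRG cells were exposed for 48 h in serum-free induction medium to eight half-log concentrations up to 100 uM in 0.5% DMSO, in duplicate. CYP2C8 mRNA was measured by TaqMan qRT-PCR, normalized to ACTB, GAPDH and POLR2A, and fitted bidirectionally against DMSO.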
# [17] = read-out: CYP2C9 (gene 1559); assay: LTEA_HepaRG_CYP2C9: Life Technologies and Expression Analysis (LTEA) Assay for CYP2C9 using HepaRG (AID 2283484)
# Method in brief: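 Differentiated human HepaRG cells were exposed 48 h in serum-free induction medium to eight half-log concentrations up to 100 uM in 0.5% DMSO. CYP2C9 mRNA was measured by qRT-PCR, normalized to ACTB, GAPDH and POLR2A, and fitted bidirectionally against DMSO.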
# [18] = read-out: CYP2E1 (gene 1571); assay: LTEA_HepaRG_CYP2E1: Life Technologies and Expression Analysis (LTEA) Assay for CYP2E1 using HepaRG (AID 2283485)
# Method in brief: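 Differentiated HepaRG cells were treated in duplicate for 48 h with chemicals in 0.5% DMSO, from 100 uM downward in half-log dilutions. RNA was then analysed by qRT-PCR for CYP2E1 induction or loss.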
# [19] = read-out: CYP4A11 (gene 1579); assay: LTEA_HepaRG_CYP4A11: Life Technologies and Expression Analysis (LTEA) Assay for CYP4A11 using HepaRG (AID 2283486)
# Method in brief: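 Readout is CYP4A11 mRNA induction or suppression (qRT-PCR, ACTB/GAPDH/POLR2A normalization) in human HepaRG cells after 48 h chemical treatment, concentrations to 100 uM in 0.5% DMSO, fitted bidirectionally against vehicle.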
# [20] = read-out: Alkaline Phosphatase, Placental (ALPP) gene, ALPP (gene 250); assay: LTEA_HepaRG_ALPP: Life Technologies and Expression Analysis (LTEA) Assay for Alkaline Phosphatase, Placental (ALPP) gene using HepaRG (AID 2283468)
# Method in brief: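 Expression of ALPP was quantified by qRT-PCR against three housekeeping genes in human HepaRG cultures treated for 48 h with an eight-point concentration series up to 100 uM. Activity in either direction was fitted relative to 0.5% DMSO.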
# Chain of Apoptosis regulator Bcl-2 (Homo sapiens) (P10415 whole entry, looked up): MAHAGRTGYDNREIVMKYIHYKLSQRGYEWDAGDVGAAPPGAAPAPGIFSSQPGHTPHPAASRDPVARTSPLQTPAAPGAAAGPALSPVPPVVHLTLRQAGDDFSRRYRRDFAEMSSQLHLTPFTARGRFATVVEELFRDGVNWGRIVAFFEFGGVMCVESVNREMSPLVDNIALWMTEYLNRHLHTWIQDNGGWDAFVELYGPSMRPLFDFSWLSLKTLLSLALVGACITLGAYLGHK
# Chain of Caspase-3 (Homo sapiens) (P42574 whole entry, looked up): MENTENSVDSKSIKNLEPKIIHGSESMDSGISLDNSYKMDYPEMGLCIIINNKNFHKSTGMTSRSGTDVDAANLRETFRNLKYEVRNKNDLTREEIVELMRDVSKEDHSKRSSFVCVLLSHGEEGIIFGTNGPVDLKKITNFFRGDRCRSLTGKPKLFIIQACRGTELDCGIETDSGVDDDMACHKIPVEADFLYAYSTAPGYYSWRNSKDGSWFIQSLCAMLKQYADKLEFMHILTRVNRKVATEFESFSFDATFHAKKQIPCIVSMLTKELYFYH
# Chain of Cytochrome P450 2C19 (Homo sapiens) (P33261 whole entry, looked up): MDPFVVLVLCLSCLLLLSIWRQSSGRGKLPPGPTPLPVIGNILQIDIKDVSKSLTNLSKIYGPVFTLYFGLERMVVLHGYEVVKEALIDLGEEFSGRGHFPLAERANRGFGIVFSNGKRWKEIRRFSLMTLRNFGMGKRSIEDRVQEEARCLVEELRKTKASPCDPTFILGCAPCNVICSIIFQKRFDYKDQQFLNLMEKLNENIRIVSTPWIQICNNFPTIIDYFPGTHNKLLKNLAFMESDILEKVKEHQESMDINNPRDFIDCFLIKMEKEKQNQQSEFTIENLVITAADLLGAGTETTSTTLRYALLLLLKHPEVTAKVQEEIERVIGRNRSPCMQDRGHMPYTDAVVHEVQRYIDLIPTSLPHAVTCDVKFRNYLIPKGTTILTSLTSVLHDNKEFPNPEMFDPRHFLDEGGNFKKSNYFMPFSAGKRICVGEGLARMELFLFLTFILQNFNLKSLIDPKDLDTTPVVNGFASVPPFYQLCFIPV
smiles,measurement,setting,value
C=CC(=O)NCNC(=O)C=C,outcome,[1],inactive
same,outcome,[2],inactive
same,outcome,[3],inactive
same,outcome,[4],inactive
same,outcome,[5],inactive
same,outcome,[6],inactive
same,outcome,[7],inactive
same,outcome,[8],inactive
same,outcome,[9],inactive
same,outcome,[10],inactive
same,outcome,[11],inactive
same,outcome,[12],inactive
same,outcome,[13],inactive
same,outcome,[14],inactive
same,outcome,[15],inactive
same,outcome,[16],inactive
same,outcome,[17],inactive
same,AC50,[18],50 µM (active)
same,outcome,[19],inactive
N#Cc1ccc(N(CC(N)=O)CC(F)(F)F)cc1C(F)(F)F,outcome,[1],inactive
same,outcome,[20],inactive
same,outcome,[2],inactive
same,outcome,[3],inactive
same,outcome,[4],inactive
same,outcome,[5],inactive
same,outcome,[6],inactive
same,outcome,[7],inactive
same,outcome,[8],inactive
same,outcome,[9],inactive
same,outcome,[10],inactive
same,outcome,[11],inactive
same,outcome,[12],inactive
same,AC50,[14],0.159 µM (active)
same,AC50,[15],19.3 µM (active)
same,outcome,[16],inactive
same,outcome,[17],inactive
same,AC50,[18],0.537 µM (active)
same,outcome,[19],inactive
CCCCCCCCCc1ccc(O)cc1,outcome,[1],inactive
same,outcome,[20],inactive
same,outcome,[2],inactive
same,outcome,[3],inactive
same,outcome,[4],inactive
same,outcome,[5],inactive
same,outcome,[6],inactive
same,outcome,[7],inactive
same,outcome,[8],inactive
same,outcome,[9],inactive
same,outcome,[10],inactive
same,outcome,[11],inactive
same,outcome,[12],inactive
same,outcome,[13],inactive
same,outcome,[14],inactive
same,outcome,[15],inactive
same,outcome,[16],inactive
same,outcome,[17],inactive
same,outcome,[18],inactive
same,AC50,[19],33.5 µM (active)
CC(C)(c1ccccc1)c1ccc(O)cc1,outcome,[1],inactive
same,outcome,[20],inactive
same,outcome,[2],inactive
same,outcome,[3],inactive
same,outcome,[4],inactive
same,AC50,[5],77.8 µM (active)
same,outcome,[6],inactive
same,AC50,[7],78.3 µM (active)
same,outcome,[8],inactive
same,outcome,[9],inactive
same,outcome,[10],inactive
same,outcome,[11],inactive
same,AC50,[12],75.5 µM (active)
same,AC50,[14],11.8 µM (active)
same,outcome,[15],inactive
same,outcome,[16],inactive
same,outcome,[17],inactive
same,outcome,[18],inactive
ClC1=C(Cl)[C@]2(Cl)[C@@H]3[C@H]4C[C@H]([C@@H]5O[C@H]45)[C@@H]3[C@@]1(Cl)C2(Cl)Cl,outcome,[1],inactive
same,outcome,[2],inactive
same,outcome,[3],inactive
same,outcome,[4],inactive
same,AC50,[5],31.1 µM (active)
same,outcome,[6],inactive
same,AC50,[7],50 µM (active)
same,AC50,[8],9.92 µM (active)
same,outcome,[9],inactive
same,outcome,[10],inactive
same,outcome,[11],inactive
same,outcome,[12],inactive
same,outcome,[13],inactive
same,AC50,[14],1.01 µM (active)
same,AC50,[15],2.63 µM (active)
same,outcome,[16],inactive
same,outcome,[17],inactive
same,AC50,[18],22.6 µM (active)
same,AC50,[19],24.6 µM (active)
Cc1ccccc1O,outcome,[1],inactive
same,outcome,[20],inactive
same,outcome,[2],inactive
same,outcome,[3],inactive
same,outcome,[4],inactive
same,outcome,[5],inactive
same,outcome,[6],inactive
same,outcome,[7],inactive
same,outcome,[8],inactive
same,outcome,[9],inactive
same,outcome,[10],inactive
same,outcome,[11],inactive
same,outcome,[12],inactive
same,outcome,[13],inactive
same,AC50,[14],24.4 µM (active)
same,outcome,[15],inactive
same,outcome,[16],inactive
same,outcome,[17],inactive
same,outcome,[18],inactive
same,outcome,[19],inactive
